EPAC1 agonist – human EPAC1 agonism, validation; O95398; EPAC1 Rap1b BODIPY-GDP exchange, fluorescence; Potency, µM, for inactives: max response, positive = active, most hits filed as activators; actives 1% (n = 16,000); also: nearly all actives have a fitted effect of over 70% in size
EPAC2 antag – human EPAC2 antagonism, validation. Q8WZA2. EPAC2 Rap1B BODIPY-GDP exchange, fluorescence. Potency, µM (series often up to 112 µM), for inactives: at the highest dose activity, negative = inhibition, actives largely listed as inhibitors. actives 1.7% (n = 16,000);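 also: 100% = activation by cAMP agonist control; nearly all actives have a fitted effect of over 40% in size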
Target sequence (Q8WZA2 whole entry, looked up): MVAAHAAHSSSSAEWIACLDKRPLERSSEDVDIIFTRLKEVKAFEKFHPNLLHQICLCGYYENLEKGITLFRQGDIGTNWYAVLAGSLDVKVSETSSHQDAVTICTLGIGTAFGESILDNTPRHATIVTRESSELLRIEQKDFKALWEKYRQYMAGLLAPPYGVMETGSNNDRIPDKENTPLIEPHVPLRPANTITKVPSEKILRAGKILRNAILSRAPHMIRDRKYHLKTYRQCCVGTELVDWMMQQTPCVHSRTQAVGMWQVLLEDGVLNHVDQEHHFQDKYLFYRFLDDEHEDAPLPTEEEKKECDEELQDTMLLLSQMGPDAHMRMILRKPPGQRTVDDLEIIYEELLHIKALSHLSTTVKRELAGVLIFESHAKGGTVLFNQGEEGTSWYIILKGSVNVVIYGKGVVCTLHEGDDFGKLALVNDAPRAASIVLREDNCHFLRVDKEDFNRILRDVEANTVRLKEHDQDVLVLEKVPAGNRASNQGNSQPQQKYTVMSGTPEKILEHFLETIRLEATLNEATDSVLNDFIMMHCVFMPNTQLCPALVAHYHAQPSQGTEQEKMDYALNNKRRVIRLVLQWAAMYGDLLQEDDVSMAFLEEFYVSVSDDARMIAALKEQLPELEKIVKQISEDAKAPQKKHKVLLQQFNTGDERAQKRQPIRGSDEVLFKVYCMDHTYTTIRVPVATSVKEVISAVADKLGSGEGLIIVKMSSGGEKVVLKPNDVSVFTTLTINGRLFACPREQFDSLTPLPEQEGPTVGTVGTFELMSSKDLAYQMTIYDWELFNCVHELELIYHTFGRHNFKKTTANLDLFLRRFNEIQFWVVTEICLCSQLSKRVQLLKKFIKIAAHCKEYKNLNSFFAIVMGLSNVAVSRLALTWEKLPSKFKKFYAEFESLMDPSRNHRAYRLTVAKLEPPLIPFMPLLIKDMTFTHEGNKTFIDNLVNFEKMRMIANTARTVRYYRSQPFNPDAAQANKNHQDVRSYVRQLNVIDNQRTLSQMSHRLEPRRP
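Normalized against a 6.5 mM cAMP agonist control, compounds were tested on 100 nM EPAC2 exchanging Rap1B-bound BODIPY-GDP (250 nM) for 50 uM GDP. Fluorescence drop (ex 480, em 540 nm) was tracked at room temperature over 30 min at 5-min intervals.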
The depositor's hits bear a star; ? = inconclusive; ! = repeats disagree; [ ] = remark or other dose. In the library only some 3.1% were active in any assay of this set; here they are far more common. Calls follow the shape of the dose curve; as a rule, active = well fitted curve in the direction sought with a large enough effect; inconclusive = small, poorly fitted or top-dose-only effect, or another doubt; inactive = no such curve, though single readings can be large; an effect the other way counts as inactive or inconclusive. Unless noted, % is scaled to controls: 0 for no effect and ±100 for the full control effect; potency is read from the fitted curve at half-maximal effect.

SMILES	EPAC1 agonist	EPAC2 antag
CC(C)=CCN1CC[C@@]2(C)c3cc(O)ccc3C[C@@H]1[C@@H]2C	-2.0%	16.2%[239 µM]
O=c1c2ccccc2[se]n1-c1ccccc1	7.8%	39.8µM*!
C[C@]12CC[C@H]3[C@@H](CCC4=C(O)C(=O)CC[C@@H]43)[C@@H]1CC[C@@H]2OC(=O)CCC1CCCC1	8.8%	4.0%
O=C1C(I)=CC(=C(c2cc(I)c(O)c(I)c2)c2ccccc2C(=O)O)C=C1I	7.1%	44.7µM*!
CCC(=O)C(CC(C)N(C)C)(c1ccccc1)c1ccccc1 (centres undefined)	?	12.0%[239 µM]
[S]=[Sb](=[S])[S][Sb](=[S])=[S]	-3.8%	23.4%
CCOC(=O)[C@]12Cc3cc(OC)c(OC)cc3[C@H]1N(Cc1ccccc1)C(=O)c1ccccc12	-41.7%	-3.1%
NCCc1ccc(O)cc1	4.6%	-19.7%
CCOC(=O)[C@]12Cc3ccsc3[C@H]1N(Cc1ccccc1)C(=O)c1ccccc12	?	56.2µM*
CCCCCCCCc1ccc(O)cc1	-224.9%	35.5µM*
C[C@]12CC[C@H]3[C@@H](CC[C@@]45O[C@@H]4C(O)=C(C#N)C[C@]35C)[C@@H]1CC[C@@H]2O	-7.7%	19.2%
N[C@@H](CCl)C(=O)O	-7.7%	9.1%
CCC(=O)O[C@](Cc1ccccc1)(c1ccccc1)[C@H](C)CN(C)C	-102.8%	-3.5%[239 µM]
CCCCc1ccc(C(=O)O)nc1	-0.9%	-6.2%
O=C1CN=C(c2ccccc2)c2cc(Cl)ccc2N1CC1CC1	-15.6%	22.4µM*
CC(=O)Oc1c2c(c(CC=C(C)C)c3c1C(=O)C1=CC4CC5C(C)(C)OC(C/C=C(\C)C(=O)O)(C4=O)[C@]15O3)OC(C)(CCC=C(C)C)C=C2 (some centres undefined)	-207.3%	70.8µM*
CC(=O)O[C@H]1C[C@H](O[C@H]2[C@@H](O)C[C@H](O[C@H]3[C@@H](O)C[C@H](OC4CC[C@@]5(C)[C@H](CC[C@@H]6[C@@H]5CC[C@]5(C)[C@@H](C7=CC(=O)OC7)CC[C@]65O)C4)O[C@@H]3C)O[C@@H]2C)O[C@H](C)[C@H]1O[C@@H]1O[C@H](CO)[C@@H](O)[C@H](O)[C@H]1O (some centres undefined)	-12.4%	0.5%
COP(=S)(OC)Oc1ccc(SC)c(C)c1	10.1%	?
Cc1ccccc1-n1c(C)nc2ccccc2c1=O	-8.9%	5.0%[239 µM]
CCC/C=C/C=C/C(=O)O[C@H]1/C(=C/C(=O)OC)C[C@H]2C[C@H]([C@@H](C)O)OC(=O)C[C@H](O)C[C@@H]3C[C@H](OC(C)=O)C(C)(C)[C@](O)(C[C@@H]4C/C(=C/C(=O)OC)C[C@H](/C=C/C(C)(C)[C@]1(O)O2)O4)O3	-77.8%	-28.8%
O=c1[nH]cc(N(CCCl)CCCl)c(=O)[nH]1	-6.4%	70.8µM*
C[C@H]1[C@@H]2Cc3ccc(O)cc3[C@@]1(C)CCN2C	14.4%	17.8%[453 µM]
CCC(=O)O[C@H]1[C@@H](N2CCCCC2)C[C@H]2[C@@H]3CC[C@H]4C[C@H](OC(C)=O)[C@@H](N5CCCCC5)C[C@]4(C)[C@H]3CC[C@@]21C	7.7%	-13.5%
O=C1CS[C@@H](c2ccccc2Cl)c2cc(Cl)ccc2N1	6.3%	31.6µM*
NC(Cc1cc(O)c(O)cc1O)C(=O)O (centres undefined)	17.9%	12.6µM*
SMILES	EPAC1 agonist	EPAC2 antag
CN(C)CCCCCCN(C)C (tested in a mixture with another compound)	-10.0%	3.3%
O=C1Nc2ccc(Cl)cc2C(c2ccccc2)=NC1O (centres undefined)	2.6%	?
C[C@@H](Cc1ccccc1)N(C)C	-13.1%	8.7%
O=C(Nc1ccccc1-c1ccc(Cl)cc1)c1cccnc1Cl	25.3%	8.91µM*
CCOP(=S)(OCC)SCn1c(=O)oc2cc(Cl)ccc21	4.8%	31.6µM*
C[C@]12CC[C@H](O)C[C@H]1CC[C@@H]1[C@@H]2CC[C@]2(C)[C@@H](c3ccc(=O)oc3)C[C@H]3O[C@]132	-9.8%	-5.0%
C[C@@]1(CO)[C@H](O)CC[C@@]2(C)[C@H]1CC[C@H]1C[C@@H]3C[C@@]12CC[C@]3(O)CO	-62.2%	63.1µM*
CO[C@H]1[C@@H](O)C[C@H](O[C@H]2[C@@H](O)C[C@H](O[C@H]3[C@@H](O)C[C@H](O[C@H]4CC[C@@]5(C)[C@H](CC[C@@H]6[C@@H]5C[C@@H](O)[C@]5(C)[C@@H](C7=CC(=O)OC7)CC[C@]65O)C4)O[C@@H]3C)O[C@@H]2C)O[C@@H]1C	-30.4%	-8.5%
NCCc1cc(O)c(O)cc1O	112µM*	-9.5%
O=S(=O)(O)C(F)(F)C(F)(F)C(F)(F)C(F)(F)C(F)(F)C(F)(F)C(F)(F)C(F)(F)F	-228.8%	100µM*
C[C@@H]1[C@@H]2Cc3ccc(O)cc3[C@@]1(C)CCN2CCc1ccccc1	14.0%	12.0%[239 µM]
CCN(CC)CCO[C@H]1CC[C@@]2(C)C(=CC[C@@H]3[C@@H]2CC[C@]2(C)C(=O)CC[C@@H]32)C1	22.7%	4.9%
OC[C@@H](O)[C@H]1O[C@@H]2O[C@@H](C(Cl)(Cl)Cl)O[C@@H]2[C@H]1O	-15.0%	-22.8%
Cc1ccc2c(c1)[C@]13CCCC[C@@H]1[C@H](C2)N(C)CC3	20.4%	4.1%
[2H]C([2H])([2H])[C@H](N)Cc1ccccc1	?	33.0%
CCCCCCCCCC[N+](C)(C)CCCCCCCCCC	-78.0%	-28.5%
CN1[C@H]2CC[C@@H]1[C@@H](C(=O)O)[C@@H](OC(=O)c1ccccc1)C2	2.8%	?
CCO/N=C(\CC)C1=C(O)CC(c2c(C)cc(C)cc2C)CC1=O (centres undefined)	13.2%	?
O=C(O)COc1ccc(Cl)cc1Cl	28.6%	-13.2%
Cl.Cl.Cl.Cl.Cl.Cl.N.N.N.N.NNNNN.NNNNN.O.O.[Ru].[Ru].[Ru]	-15.0%	56.2µM*
O=C1C[C@@H]2OCC=C3CN4CC[C@]56c7ccccc7N1[C@H]5[C@H]2[C@H]3C[C@H]46	2.5%	-1.8%
O=c1oc2ccccc2c(O)c1C(CC(O)c1ccc(-c2ccc(Br)cc2)cc1)c1ccccc1 (centres undefined)	-13.9%	79.4µM*
CCNC1(c2cccs2)CCCCC1=O (centres undefined)	8.8%	-15.2%[56.6 µM]

Screening data deposited in PubChem BioAssay by National Center for Advancing Translational Sciences (NCATS).
